# Measured values: PubChem BioAssay (NCI)
# Compounds without any hit were thinned out: in the full panel of roughly 83,000, 20% have a hit.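 For each line, cells grew in 96-well plates with the test compound present at a single concentration for 48 hours.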 Unmarked numbers belong to inactive results. The source made the active and inactive calls. The calls were made as follows: active = growth percent below 10; inactive = the rest.
# How the values were obtained:
# Assay in all cases: NCI-60 one-dose screen, 48 h (100 = growth as untreated, 0 = no growth, -100 = all killed)
# Conditions in all cases: 10 µM unless noted
# HCT-15 colon = system: HCT-15 colon
# HT29 colon = system: HT29 colon
# SNB-75 CNS = system: SNB-75 CNS
# SNB-19 CNS = system: SNB-19 CNS
# U251 CNS = system: U251 CNS
# PC-3 prostate = system: PC-3 prostate
# SK-MEL-5 melanoma = system: SK-MEL-5 melanoma
# LOX IMVI melanoma = system: LOX IMVI melanoma
# SK-MEL-28 melanoma = system: SK-MEL-28 melanoma
# UACC-62 melanoma = system: UACC-62 melanoma
Compound,growth (HCT-15 colon),growth (HT29 colon),growth (SNB-75 CNS) [%],growth (SNB-19 CNS) [%],growth (U251 CNS),growth (PC-3 prostate) [%],growth (SK-MEL-5 melanoma),growth (LOX IMVI melanoma),growth (SK-MEL-28 melanoma) [%],growth (UACC-62 melanoma) [%]
COc1cc(/C=C/C(=O)c2ccc(NC(=O)CN3CCN(c4cc5c(cc4F)c(=O)c(C(=O)O)cn5C4CC4)CC3)cc2)cc(OC)c1OC,18.2%,-3.37% (active),76.6,34.9,-55.8% (active),21.5,-42.9% (active),-54.7% (active),34,
O=C(O)c1cn(C2CC2)c2cc(N3CCN(S(=O)(=O)c4ccc(Cl)c(Cl)c4)CC3)c(F)cc2c1=O,6.24% (active),0.259% (active),13.2,24.7,12.4%,16.2,2.06% (active),1.21% (active),48.5,
COc1ccc(/C=C/C(=O)c2cc(OC)c(OC)c(OC)c2)cc1OCc1cn(Cc2ccc(F)cc2)nn1,23.8%,4.82% (active),27.5,78.4,19.3%,35.1,80.8%,13.3%,87.3,
CC1(C)OC2COC3(C(=O)O)OC(C)(C)OC3C2O1 (centres undefined),98.8%,99.8%,87.2,92.1,102%,100,102%,95.6%,107,
NC(=O)c1ccc2c(c1)OCO2,102%,103%,84.2,109,107%,98.9,,95.4%,108,103
CCCCCCCCCCCCCCCCC(Br)C(=O)O (centres undefined),83%,108%,86.5,105,102%,103,,106%,100,105
NS(=O)(=O)c1ccc(CN2C(=O)c3cccc4cccc(c34)C2=O)cc1,88.5%,102%,83.9,100,99%,93.3,96.8%,96.2%,113,
CSc1ccccc1C#C/C=C\C#Cc1ccccc1N1CCCCC1=O,112%,94.9%,118,111,93.6%,77.7,,91.8%,153,78.5
Cc1ccc(OCCn2c(C)nn(-c3ccc(Cl)cc3)c2=O)cc1,111%,119%,82.6,109,101%,92.4,109%,96.3%,101,
Cc1cc(NC(=O)COC(=O)c2sc3cc(F)ccc3c2Cl)no1,106%,114%,104,103,106%,101,110%,103%,121,
COc1ccc(C(=O)/C=C/c2cccc([N+](=O)[O-])c2)c(OC)c1,-47.2% (active),-3.14% (active),35.2,17,-16.2% (active),33.3,,-73.3% (active),69.4,31.5
Cc1cc(C)c2c(=O)[nH]c(SCC(=O)Nc3cccc(S(=O)(=O)N(C)C)c3)nc2n1,119%,104%,90.7,95.9,108%,95.4,,101%,126,98.3
COC1=CC(c2ccc[nH]2)=N/C1=C\c1[nH]c(C)c(C(=O)CCCCC(=O)Oc2ccc3c(c2)CCC2C3CC[C@]3(C)[C@@H](O)CC[C@@H]23)c1C (some centres undefined),37.1%,38.7%,62.7,75.6,52.6%,42.9,,1.7% (active),81.3,57.9
CC(Cc1nnc(SCC(=O)Nc2ccc(I)cc2)n1N)c1ccccc1 (centres undefined),103%,111%,260,96.6,92.7%,90.2,,83.7%,133,66.8
Clc1nc(Cl)c2ncn(C/C=C/Cn3cnc4c(Cl)nc(Cl)nc43)c2n1,50.1%,48%,65,74.5,57.4%,66.6,,,98.8,79.1
